The values below come from PubChem BioAssay (NCATS).

Results filed as inconclusive are left out. The source made the active and inactive calls. Unless noted, the call rests on the fitted dose curve; in most records, active means well fitted curve in the direction sought with a large enough effect; inconclusive means small, poorly fitted or top-dose-only effect, or another doubt; inactive means no such curve, though single readings can be large; an effect the other way counts as inactive or inconclusive.

Assay [1] is described as follows: Quantitative High-Throughput drug screen in 47 multiple myeloma cell lines against the NCATS MIPE library collection: OPM2_DSMZ cell viability assay (AID 1919872). Further: nearly all actives have a fitted effect of over 30% in size. The essentials:
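Luminescent ATP measurement with CellTiter-Glo gives viability, scaled between DMSO-only wells (100%) and media-only wells (0%). Cells, 500 per well, faced library compounds for 48 hours at 37C.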

Assay [2] in a line: Quantitative High-Throughput drug screen in 47 multiple myeloma cell lines against the NCATS MIPE library collection: KMS11_JCRBsus cell viability assay (AID 1919873). Further: nearly all actives have a fitted effect of over 50% in size. The essentials: (§1)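 ATP-based CellTiter-Glo luminescence after 48 h drug exposure (37 °C, 5% CO2) of 500 myeloma cells per well. DMSO-only wells set 100% viability, media-only wells 0%; MIPE 4.0 library added by pin tool.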

Assay [3] in a line: qHTS profiling for inhibitors of Plasmodium falciparum proliferation (AID 504749). Further: nearly all actives have a fitted effect of over 60% in size. Further: potency means the concentration at half of the fitted maximal effect.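 On activity, negative = inhibition: 0% = DMSO vehicle and full inhibition = artemisinin control.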 The following applies: P. falciparum in erythrocytes, SYBR Green DNA, 72 h. In outline:
(§2)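 SYBR Green fluorescence of parasite DNA, read after lysis and overnight dark incubation, measured growth over 72 h in erythrocyte culture at 0.3% parasitemia and 2.5% hematocrit. Data normalised to DMSO and 0.29 uM artemisinin, with plate-drift correction.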
On the technique in general: In qHTS, concentration-response curves come from the screen itself.

In the next assay the test system is 3D7. Described as above. The settings on record: P. falciparum in erythrocytes, SYBR Green DNA, 72 h; series mostly up to 28.7 µM. In outline:
as §2

The test system of the next assay is AA1029. Described as above. The settings on record: P. falciparum in erythrocytes, SYBR Green DNA, 72 h; series mostly up to 28.7 µM. In outline: as §2
Assay [4] can be described thus: Quantitative High-Throughput drug screen in 47 multiple myeloma cell lines against the NCATS MIPE library collection: KMS28BM_JCRB cell viability assay (AID 1919874). Further: nearly all actives have a fitted effect of over 35% in size. Further: potency means the concentration at half of the fitted maximal effect. In outline: as §1
A short description of assay [5]: qHTS drug screen for cell cycle checkpoint inhibitors in PARPi-resistant BRCA-mutant ovarian cancer cell lines. (AID 1963452; calls by dose curve). The following applies: PEO1/OlaR viability, CellTiter-Glo luminescence, 96 h, stronger effect = lower value. The essentials: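 PEO1, PEO4 and PEO1/OlaR ovarian cancer cells, 600 per well, exposed 96 h at 37C to a dilution series. Viability read by CellTiter-Glo luminescence, normalized to DMSO and empty wells; activity summarized as Z-AUC.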

Assay [6] is described as follows: qHTS for identification of novel therapeutic agents for treatment of microphthalmiaassociated transcription factor (MiT) renal cell carcinoma (RCC) (AID 1963991). The settings on record: CellTiter-Glo, 48 h, stronger effect = lower value. In outline:
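Three TFE3-fusion RCC cell lines (UOK109, UOK124, UOK145), 500 cells/well, were exposed to the 1912-compound MIPE 4.0 library for 48 hours at 37 C. Viability was read by CellTiter-Glo luminescence, normalised to DMSO (100%) and empty wells (0%), with 11-concentration curve fits.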

The next assay deals with 7G8. Description: qHTS profiling for inhibitors of Plasmodium falciparum proliferation (AID 504749). Further: nearly all actives have a fitted effect of over 60% in size. Further: potency means the concentration at half of the fitted maximal effect.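 On activity, negative = inhibition: 0% = DMSO vehicle and full inhibition = artemisinin control.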 The following applies: P. falciparum in erythrocytes, SYBR Green DNA, 72 h; series mostly up to 28.7 µM. In outline:
as §2

Where [7] appears, read: at 28.7 µM (top of the series), parasite line A.
[8] abbreviates: at 28.7 µM (top of the series), parasite line B.
[9] abbreviates: measured here: PEO1 parental Z-AUC.
Where [10] appears, read: TFE3-RCC UOK109 viability, measured here: UOK109 Z-AUC.
The mark [11] stands for this setting: TFE3-RCC viability, measured here: UOK124 Z-AUC.
[12] abbreviates: TFE3-RCC viability, measured here: UOK145 Z-AUC.
Setting [13] is: at 12.8 µM (top of the series), parasite line A.
[14] abbreviates: at 12.8 µM (top of the series), parasite line B.

Consider `Cc1ccnc2c1NC(=O)c1cccnc1N2C1CC1`, for which the Potency entry (in assay [1]; in [2]; in the assay on 3D7; with AA1029) was “inactive” each time. The activity, negative = inhibition is 0.983% (inactive) in [3] (setting [7]) and -17.2% (inactive) in [3] (setting [8]).

Consider `O=C(NCC1CN(c2ccc(N3CCOCC3=O)cc2)C(=O)O1)c1ccc(Cl)s1` (stereo unspecified), for which the Potency entry in [1] and in [4] was “inactive” each time. The Z-AUC in [5] was -0.884 (inactive); in assay [5] (setting [9]), -0.579; in assay [5] (measured here: PEO4 Z-AUC), -0.444. Besides, the z-score came to 0.607 in assay [6] (setting [10]), 0.69 in assay [6] (setting [11]) and 0.507 in assay [6] (setting [12]).

On to `COc1cc(NS(=O)(=O)c2ccc(N)cc2)nc(OC)n1`, for which the Potency entry (in assay [1]; in [2]; in the assay with 3D7; in the assay with 7G8; in the assay on AA1029) was “inactive” in each case. For the same compound, the activity, negative = inhibition was 5.18% (inactive) in [3] (setting [13]) and -3.51% (inactive) in [3] (setting [14]).

With `Cc1cccc(Nc2ccncc2S(=O)(=O)NC(=O)NC(C)C)c1`, the Potency result (in assay [1]; with 3D7; in the assay on 7G8; in the assay on AA1029) was “inactive” each time. The values for the z-score in [6] (setting [10]), in [6] (setting [11]) and in assay [6] (setting [12]) were 0.581, 0.17 and 0.58, respectively. The activity, negative = inhibition is -0.953% (inactive) in [3] (setting [13]) and 11.1% (inactive) in assay [3] (setting [14]).

Take `CC1CC2C3CCC4=CC(=O)C=C[C@]4(C)[C@@]3(F)[C@@H](O)C[C@]2(C)[C@@]1(O)C(=O)CO` (stereo partly specified): the Potency result in [1] and in assay [4] was “inactive” each time. Besides, the z-score in [6] (setting [10]) worked out at 0.936; in assay [6] (setting [11]), 0.693; in [6] (setting [12]), 0.527.

`O=C(O)c1ccc(-n2nc(-c3ccccc3O)nc2-c2ccccc2O)cc1`: the Potency result in assay [1] was “inactive”. Also, the Z-AUC was 0.434 (inactive) in [5], -0.254 in assay [5] (setting [9]) and -0.47 in assay [5] (measured here: PEO4 Z-AUC).

Take `CNS(=O)(=O)Cc1ccc2[nH]cc(CCN(C)C)c2c1`: the Potency entry (in [1]; in assay [2]; in the assay with 3D7; with 7G8; in the assay on AA1029) was “inactive” each time. Moreover, the values for the activity, negative = inhibition in [3] (setting [7]) and in [3] (setting [8]) were -10.9% (inactive) and -3.89% (inactive), respectively.

Take `Nc1ccc(S(=O)(=O)Nc2ccccn2)cc1`: the Potency entry (in assay [1]; in [2]; with 3D7; in the assay on 7G8; in the assay on AA1029) was “inactive” throughout. Also, the z-score in assay [6] (setting [10]) came to 1.57; in assay [6] (setting [11]) it was 0.543; in assay [6] (setting [12]), 0.723. Also, the results for the activity, negative = inhibition in [3] (setting [13]) and in [3] (setting [14]) were -13.7% (inactive) and -1.88% (inactive), respectively.

Turning to `O=c1oc2c(O)c(O)cc3c(=O)oc4c(O)c(O)cc1c4c23`, the Potency result (in assay [1]; in [2]; in the assay with AA1029) was “inactive” each time. The z-score in assay [6] (setting [10]) turned out to be 1.02; in assay [6] (setting [11]), 0.807; in assay [6] (setting [12]) it was 0.717. The figures for the Potency in the assay with 3D7 and with 7G8 were 1 µM (active) and 2.82 µM (active), respectively.

As to `CN1CCN(c2c(F)cc3c(=O)c(C(=O)O)cn4c3c2OCN4C)CC1`, the Potency result (in [1]; in [2]; with 3D7; in the assay on 7G8; in the assay with AA1029) was “inactive” each time. In addition, the activity, negative = inhibition in [3] (setting [7]) is 4.43% (inactive); in assay [3] (setting [8]) it was 17.6% (inactive).

As for `NC(N)=NC(N)=NCCc1ccccc1`, the Potency in assay [4] was 7.43 µM (active). The figures for the Z-AUC in [5], in [5] (setting [9]) and in [5] (measured here: PEO4 Z-AUC) were 1.13 (inactive), 0.288 and 0.483, respectively. Further, the activity, negative = inhibition is -25.4% (inactive) in assay [3] (setting [13]), -8.82% (inactive) in assay [3] (setting [14]) and -17% (inactive) in [3] (setting [8]). For the same compound, the Potency result in the assay with 3D7, in the assay on 7G8 and in the assay on AA1029 was “inactive” each time.
